Reference: PubChem BioAssay AID1159580 (chemical genetic matrix, 2015)
The campaign covered roughly 5,500 compounds. About 2,000 (36%) were called active. Inconclusive results (about 18%) are left out. No stated cut-off is given here; in the data, active means normalized growth mostly below about 0.91 (no sharp cut-off); inconclusive means no clear call, values can overlap the other calls; inactive means mostly above about 0.92. Some of the results follow.

Assay: chemical genetic growth profiling, strain panel (AID 1159580);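 further: tested at 20 µM; growth read once vehicle control cultures reached saturation at 30 °C; 1 = growth at the plate median or of vehicle wells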
Settings: S. cerevisiae deletion strains, growth OD
[1] = locus YAL040C, strain CLN3, stronger effect = lower value
[2] = locus YCL061C, strain MRC1 (second series), stronger effect = lower value
[3] = locus YDR150W, strain NUM1, stronger effect = lower value
[4] = locus YDR363W, strain ESC2, stronger effect = lower value
[5] = locus YER002W, strain NOP16, stronger effect = lower value
[6] = locus YJR075W, strain HOC1, stronger effect = lower value
[7] = locus YMR263W, strain SAP30, stronger effect = lower value
[8] = locus YMR307W, strain GAS1, stronger effect = lower value
[9] = locus YNL153C, strain GIM3, stronger effect = lower value
[10] = locus YNL175C, strain NOP13, stronger effect = lower value
[11] = locus YNL197C, strain WHI3, stronger effect = lower value
[12] = locus YNL224C, strain SQS1, stronger effect = lower value
[13] = locus YOR083W, strain WHI5 (second series), stronger effect = lower value
[14] = locus YAL013W, strain DEP1, stronger effect = lower value
[15] = locus YNL322C, strain KRE1, stronger effect = lower value
[16] = locus YPL241C, strain CIN2, stronger effect = lower value
[17] = locus YBR229C, strain ROT2, stronger effect = lower value
[18] = locus YDL101C, strain DUN1, stronger effect = lower value
[19] = locus YDL134C, strain PPH21, stronger effect = lower value
[20] = locus YEL061C, strain CIN8, stronger effect = lower value
[21] = locus YGR078C, strain PAC10, stronger effect = lower value
[22] = locus YHR030C, strain SLT2, stronger effect = lower value
[23] = locus YHR087W, strain rtc3, stronger effect = lower value
[24] = locus YJL187C, strain SWE1, stronger effect = lower value
[25] = locus YJR043C, strain POL32, stronger effect = lower value
[26] = locus YLR039C, strain RIC1, stronger effect = lower value
[27] = locus YLR058C, strain SHM2 (second series), stronger effect = lower value
[28] = locus YLR085C, strain ARP6, stronger effect = lower value
[29] = locus YLR262C, strain YPT6, stronger effect = lower value
[30] = locus YML094W, strain GIM5, stronger effect = lower value
[31] = locus YMR219W, strain ESC1, stronger effect = lower value
[32] = locus YNL298W, strain CLA4 (second series), stronger effect = lower value
[33] = locus YNR030W, strain Alg12, stronger effect = lower value
[34] = locus YOL006C, strain TOP1, stronger effect = lower value
[35] = locus YPL055C, strain LGE1, stronger effect = lower value
[36] = locus YPR135W, strain CTF4, stronger effect = lower value

Measured: normalized growth

O=c1oc(Cl)c(Cl)c2ccccc12
inactive: [1] 1.03 | [2] 1 | [3] 0.991 | [4] 1 | [5] 1.02 | locus YGR229C, strain SMI1, stronger effect = lower value 0.968 | [6] 0.998 | [7] 1 | [8] 1 | [10] 1.01 | [11] 1.02 | [12] 0.923 | [13] 0.915
active: [9] 0.798

NC(=S)c1ccc[n+]([C@@H]2O[C@@H](COP(=O)([O-])OP(=O)(O)OC[C@H]3O[C@@H](n4cnc5c(N)ncnc54)C(OP(=O)(O)O)[C@H]3O)C(O)C2O)c1 (some centres not stated)
inactive: [14] 1.02 | [1] 1.03 | [2] 1.01 | [4] 1 | [5] 0.999 | [7] 0.995 | [8] 1 | [10] 1 | [11] 1.03 | [12] 1 | [15] 1.02 | [13] 0.998 | [16] 1.01

Cc1ccc(S(=O)(=O)Oc2cc(=O)n(C)c3ccccc23)cc1
inactive: [14] 0.95 | [17] 0.967 | [18] 0.967 | [19] 0.945 | [3] 0.918 | [20] 0.972 | [21] 0.955 | [22] 0.791 | [23] 0.961 | [25] 0.961 | [6] 0.96 | [26] 0.971 | [27] 0.952 | [28] 0.838 | [29] 0.918 | [30] 0.952 | [31] 0.963 | [7] 0.903 | [9] 0.954 | [32] 0.916 | [15] 0.977 | [33] 0.909 | [34] 0.808 | [35] 0.898 | [16] 0.873 | [36] 0.666
active: [24] 0.861 | [8] 0.622

Cc1ccc(S(=O)(=O)Oc2ccc(CC#N)cc2)cc1
inactive: [14] 0.998 | [17] 0.963 | [18] 1.02 | [19] 0.978 | [3] 0.995 | [20] 0.976 | [21] 1.01 | [22] 0.974 | [23] 0.953 | [25] 1.01 | [6] 0.993 | locus YKL190W, strain CNB1, stronger effect = lower value 0.945 | [26] 0.865 | [27] 0.977 | [28] 0.929 | [29] 0.845 | [30] 0.956 | [31] 0.989 | [7] 0.995 | locus YNL128W, strain TEP1, stronger effect = lower value 0.995 | [9] 1.01 | [32] 0.977 | [15] 0.978 | [33] 0.969 | [34] 0.971 | [35] 0.958 | [16] 0.979 | [36] 0.863

OC[C@@H](O)C(O[C@@H]1O[C@H](CO)[C@H](O)[C@H](O)[C@H]1O)[C@H](O)[C@@H](O)CO (some centres not stated)
inactive: locus YAL021C, strain ccr4, stronger effect = lower value 0.969 | locus YAL026C, strain drs2, stronger effect = lower value 0.99 | locus YAL030W, strain snc1, stronger effect = lower value 0.986 | locus YBL061C, strain skt5, stronger effect = lower value 0.993 | locus YBR009C, strain hhf1, stronger effect = lower value 0.991 | locus YBR023C, strain chs3, stronger effect = lower value 0.984 | locus YBR171W, strain sec66, stronger effect = lower value 0.98 | locus YBR279W, strain paf1, stronger effect = lower value 0.981 | locus YCL011C, strain gbp2, stronger effect = lower value 0.995 | locus YCL016C, strain dcc1, stronger effect = lower value 0.983 | locus YCL061C, strain MRC1, stronger effect = lower value 0.994 | locus YCL069W, strain vba3, stronger effect = lower value 0.99 | locus YCR088W, strain abp1, stronger effect = lower value 0.98 | locus YDL005C, strain med2, stronger effect = lower value 0.979 | locus YDL040C, strain nat1, stronger effect = lower value 0.988 | locus YDR001C, strain nth1, stronger effect = lower value 0.99 | locus YDR069C, strain doa4, stronger effect = lower value 0.981 | locus YDR137W, strain rgp1, stronger effect = lower value 1 | locus YDR159W, strain sac3, stronger effect = lower value 0.982 | locus YDR195W, strain ref2 0.963 | locus YDR297W, strain sur2, stronger effect = lower value 0.987 | locus YDR334W, strain swr1, stronger effect = lower value 0.98 | locus YDR335W, strain msn5, stronger effect = lower value 0.987 | locus YDR392W, strain spt3, stronger effect = lower value 0.992 | locus YEL003W, strain gim4, stronger effect = lower value 1.01 | locus YEL037C, strain rad23, stronger effect = lower value 0.991 | locus YEL061C, strain CIN8 (second series), stronger effect = lower value 0.995 | locus YER015W, strain faa2, stronger effect = lower value 0.991 | locus YER016W, strain bim1, stronger effect = lower value 0.988 | locus YER111C, strain swi4, stronger effect = lower value 0.996 | locus YER155C, strain BEM2 (second series), stronger effect = lower value 0.976 | locus YFR010W, strain ubp6, stronger effect = lower value 0.975 | locus YGL167C, strain pmr1, stronger effect = lower value 0.986 | locus YGL173C, strain kem1, stronger effect = lower value 0.981 | locus YGL227W, strain vid30, stronger effect = lower value 0.99 | locus YGL240W, strain doc1, stronger effect = lower value 0.999 | locus YGL253W, strain hxk2, stronger effect = lower value 0.989 | locus YHR013C, strain ard1, stronger effect = lower value 0.989 | locus YHR027C, strain rpn1, stronger effect = lower value 1 | [22] 0.976 | locus YHR079C, strain IRE1, stronger effect = lower value 0.974 | locus YHR142W, strain chs7, stronger effect = lower value 0.983 | locus YJL092W, strain hpr5, stronger effect = lower value 0.989 | locus YJL095W, strain BCK1 (second series), stronger effect = lower value 0.98 | locus YJL095W, strain BCK1, stronger effect = lower value 1.03 | locus YJL115W, strain asf1, stronger effect = lower value 0.978 | locus YJL129C, strain trk1, stronger effect = lower value 0.985 | locus YJL154C, strain vps35, stronger effect = lower value 0.991 | locus YJL164C, strain tpk1, stronger effect = lower value 0.996 | locus YJL166W, strain qcr8, stronger effect = lower value 0.987 | [24] 0.991 | locus YJR066W, strain TOR1, stronger effect = lower value 0.926 | locus YKL160W, strain elf1, stronger effect = lower value 0.991 | locus YKR026C, strain gcn3, stronger effect = lower value 0.985 | locus YKR091W, strain srl3, stronger effect = lower value 0.983 | locus YLL001W, strain dnm1, stronger effect = lower value 1 | locus YLL026W, stronger effect = lower value 0.989 | locus YLL041C, strain sdh2, stronger effect = lower value 0.992 | locus YLR027C, strain aat2, stronger effect = lower value 0.991 | locus YLR113W, strain HOG1, stronger effect = lower value 1.04 | locus YLR221C, strain rsa3, stronger effect = lower value 0.994 | locus YLR258W, strain gsy2, stronger effect = lower value 0.989 | locus YLR262C, strain YPT6 (second series), stronger effect = lower value 1 | locus YLR320W, strain mms22, stronger effect = lower value 0.98 | locus YLR342W, strain FKS1, stronger effect = lower value 0.987 | locus YLR357W, strain rsc2, stronger effect = lower value 0.959 | locus YLR370C, strain arc18, stronger effect = lower value 0.994 | locus YLR384C, strain iki3, stronger effect = lower value 0.983 | locus YML120C, strain ndi1, stronger effect = lower value 0.995 | locus YMR058W, strain fet3, stronger effect = lower value 0.99 | locus YMR125W, strain sto1, stronger effect = lower value 0.981 | locus YMR129W, stronger effect = lower value 0.995 | locus YMR205C, strain PFK2, stronger effect = lower value 0.994 | locus YMR231W, strain pep5, stronger effect = lower value 0.967 | locus YNL071W, strain lat1, stronger effect = lower value 0.985 | locus YNL183C, strain NPR1, stronger effect = lower value 0.934 | locus YNL209W, strain ssb2, stronger effect = lower value 1.01 | locus YNL248C, strain rpa49, stronger effect = lower value 0.991 | locus YNL322C, strain KRE1 (second series), stronger effect = lower value 0.986 | locus YNR049C, strain mso1, stronger effect = lower value 0.981 | locus YOR001W, strain rrp6, stronger effect = lower value 0.989 | locus YOR070C, strain gyp1, stronger effect = lower value 0.996 | locus YOR080W, strain dia2, stronger effect = lower value 0.981 | locus YOR083W, strain WHI5, stronger effect = lower value 0.986 | locus YOR106W, strain vam3, stronger effect = lower value 0.988 | locus YOR231W, strain MKK1, stronger effect = lower value 0.976 | locus YOR265W, strain rbl2, stronger effect = lower value 1 | locus YOR270C, strain vph1, stronger effect = lower value 1.01 | locus YOR290C, strain snf2, stronger effect = lower value 0.998 | locus YPL051W, strain arl3, stronger effect = lower value 1.01 | locus YPL078C, strain atp4, stronger effect = lower value 0.997 | locus YPL106C, strain sse1, stronger effect = lower value 0.969 | locus YPL240C, strain hsp82, stronger effect = lower value 0.988 | locus YPL256C, strain CLN2, stronger effect = lower value 0.986
